# According to PubChem BioAssay (NCI):
# The panel holds about 83,000 compounds, 20% with a hit somewhere; the sample as a whole holds those more often.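 96-well plates, one dose, 48 hours. Percent growth reported; active if below 10.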 Active and inactive are the calls of the source.
# System: NCI-H322M lung
# Assay: NCI-60 one-dose screen, 48 h (100 = growth as untreated, 0 = no growth, -100 = all killed)
# Settings: 10 µM unless noted
row,SMILES,growth
1,Nc1[nH]n2cc(-c3ccc(F)cc3)nc2c1N=Nc1ccc(S(N)(=O)=O)cc1,41.9% (inactive)
2,O=C(Nc1ncccc1OCc1ccccc1)NC1CCCCCC1,88.2% (inactive)
3,CCNc1nc(O)c(/C=C2\C=Nc3ncccc32)s1,5.83% (active)
4,Cn1cc(-c2nn3cc(-c4cccs4)nc3s2)c2cc(F)ccc21,50.1% (inactive)
5,Cc1ccc(-c2nc(/C=C3/C(=O)Nc4ccc(F)cc43)c3ccccn23)cc1,91.6% (inactive)
6,O=[N+]([O-])c1ccc(-c2cn3nc(-c4c[nH]c5ccccc45)sc3n2)cc1,84.9% (inactive)
7,O=C(CI)NC(=O)NC(=O)NCc1ccccc1,86.4% (inactive)
8,O=C(Nc1cc(Cl)ccc1O)c1cccc(Nc2ccnc(C(F)(F)F)c2)c1,59.1% (inactive)
9,N#Cc1c(Nc2ccc(N3CCOCC3)cc2)nc(SCC(=O)c2ccc(Br)cc2)nc1-c1ccccc1,97.7% (inactive)
10,COc1cc(OC)c(/C=C/C(=O)c2c(O)cc(OC)c(C3CCN(C)CC3)c2OC)c(OC)c1,-15.8% (active)
11,CCS/C(Nc1ccccc1)=C(\C#N)C(=O)Nc1ccc(OC)cc1,51.6% (inactive)
12,C=CN(C(=O)N1CCN(c2cc3c(cc2F)c(=O)c(C(=O)O)cn3C2CC2)CC1)c1nc(-c2ccc(OC)cc2)cs1,15.3% (inactive)
13,O=C(Nc1ccccc1[N+](=O)[O-])c1ccc(Cl)c(Cl)c1,101% (inactive)
14,CCn1cc(CNc2ccc(C(=O)Nc3cc4cc(OC)c(OC)cc4c(C)n3)cc2)cn1,103% (inactive)
